# Values joined by “and” are separate entries in the source; they are usually repeats but may differ in a detail not shown here. Equal values may be shown once. Inconclusive results are not listed. Entries that show only a call come without a potency. The source holds several records for some structures; these can differ, active in one and inactive in another. Active and inactive are the calls of the source. Unless noted, calls come from the whole dose curve; as a rule, active = well fitted curve in the direction sought with a large enough effect in the repeat runs; inconclusive = weak or mixed curves; inactive = no such curve, though single readings can be large; an effect the other way counts as inactive or inconclusive.
# Experiments:
# [1] = qHTS assay to identify small molecule agonists of the peroxisome proliferator-activated receptor delta (PPARd) signaling pathway - cell viability counter screen (AID 743211); note: nearly all actives have a fitted effect of over 55% in size
# Outline: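 Counter screen for cytotoxicity run in parallel with the PPARd reporter screen. Beta-lactamase reporter HEK293H cells exposed to compounds 17 h; ATP-based CellTiter-Glo luminescence quantified viability.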
# [2] = target: Peroxisome proliferator-activated receptor delta (Homo sapiens) (UniProt Q03181); experiment: qHTS assay to identify small molecule agonists of the peroxisome proliferator-activated receptor delta (PPARd) signaling pathway (AID 743212; calls by dose curve;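 note: HEK293H cells with PPARd UAS beta-lactamase reporter GeneBLAzer system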)
# Outline: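 Beta-lactamase reporter readout: a ratiometric FRET signal from the LiveBLAzer substrate after 2 h at room temperature. Compound exposure at 37 °C in PPARδ-bla HEK293H cells driven by an upstream activator sequence.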
# [3] = qHTS assay to identify small molecule antagonists of the peroxisome proliferator-activated receptor delta (PPARd) signaling pathway - cell viability counter screen (AID 743213); note: nearly all actives have a fitted effect of over 50% in size; note: potency is the fitted concentration of half-maximal effect
# Outline: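 CellTiter-Glo was added to PPARd-bla HEK293H wells following 17 h compound treatment in the presence of 300 nM L165041. Luminescence was recorded after 30 min at room temperature.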
# [4] = target: Peroxisome proliferator-activated receptor delta (Homo sapiens) (UniProt Q03181); experiment: qHTS assay to identify small molecule antagonists of the peroxisome proliferator-activated receptor delta (PPARd) signaling pathway (AID 743215; active = well fitted inhibition curve with a large enough effect in the signal ratio in the repeat runs, not every such curve was filed as active; the % refers to the signal ratio;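 note: cells stimulated with agonist L165041 at 300 nM final during compound exposure; series mostly up to about 62 µM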)
# Outline: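 Screen format: qHTS, antagonist mode. HEK293H PPARd-bla cells received compound and 300 nM L165041 (final), 17 h, 37 C. Beta-lactamase detected via FRET substrate fluorescence, 2 h, room temperature.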
# [5] = qHTS assay to identify small molecule agonists of the farnesoid-X-receptor (FXR) signaling pathway - cell viability counter screen (AID 743218); note: nearly all actives have a fitted effect of over 45% in size
# Outline: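 Same-well cytotoxicity check on FXR-UAS-bla HEK 293T cells: 5 h attachment, 16 h compound at 37 C, CellTiter-Glo luminescence read at room temperature after 30 min.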
# [6] = qHTS assay to identify small molecule antagonists of the farnesoid-X-receptor (FXR) signaling pathway - cell viability counter screen (AID 743221; active = well fitted cell-killing curve with a large enough effect in the repeat runs, not every such curve was filed as active; note: nearly all actives have a fitted effect of over 50% in size)
# Outline: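 Multiplexed counter screen: viability of FXR-bla HEK 293T cells under agonist stimulation by chenodeoxycholic acid (50 uM, final) and test compound for 16 h at 37 C, measured by CellTiter-Glo luminescence in the reporter wells.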
# [7] = target: Vitamin D3 receptor (Homo sapiens) (UniProt P11473); experiment: qHTS assay to identify small molecule agonists of the vitamin D receptor (VDR) signaling pathway (AID 743222; calls by dose curve)
# Outline: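 Using LiveBLAzer B/G FRET detection, agonism was scored in VDR-bla cells exposed overnight (16 h, 37C) to DMSO-dissolved compounds; substrate incubation was 2 h at room temperature.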
# [8] = target: Vitamin D3 receptor (Homo sapiens) (UniProt P11473); experiment: qHTS assay to identify small molecule antagonists of the vitamin D receptor (VDR) signaling pathway (AID 743223; active = well fitted inhibition curve with a large enough effect in the signal ratio in the repeat runs, not every such curve was filed as active; the % refers to the signal ratio)
# Outline: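 Cells carrying a VDR-driven beta-lactamase reporter (VDR-bla) were co-treated with compound and 3 nM final 1alpha,25-dihydroxyvitamin D3 for 16 h at 37C; reporter activity was measured as FRET substrate fluorescence after 2 h at room temperature.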
# [9] = target: Bile acid receptor (Homo sapiens) (UniProt Q96RI1); experiment: qHTS assay to identify small molecule antagonists of the farnesoid-X-receptor (FXR) signaling pathway (AID 743217; active = well fitted inhibition curve with a large enough effect in the signal ratio in the repeat runs, not every such curve was filed as active; the % refers to the signal ratio)
# Outline: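 Quantitative HTS, beta-lactamase reporter format: FXR-UAS-bla HEK 293T cells co-treated 16 h at 37 °C with compounds and 50 uM final chenodeoxycholic acid, then read by B/G FRET fluorescence.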
# [10] = target: Bile acid receptor (Homo sapiens) (UniProt Q96RI1); experiment: qHTS assay to identify small molecule agonists of the farnesoid-X-receptor (FXR) signaling pathway (AID 743220; active = well fitted activation curve with a large enough effect in the signal ratio in the repeat runs, not every such curve was filed as active; the % refers to the signal ratio)
# Outline: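 FXR-UAS-bla HEK 293T cells carrying a UAS-driven beta-lactamase reporter were plated for 5 h at 37C/5% CO2, then exposed to DMSO-dissolved Tox21 10K compounds for 16 h at 37C. A LiveBLAzer B/G FRET substrate was loaded for 2 h at room temperature before fluorescence reading.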
# Chain of Peroxisome proliferator-activated receptor delta (Homo sapiens) (Q03181 whole entry, looked up): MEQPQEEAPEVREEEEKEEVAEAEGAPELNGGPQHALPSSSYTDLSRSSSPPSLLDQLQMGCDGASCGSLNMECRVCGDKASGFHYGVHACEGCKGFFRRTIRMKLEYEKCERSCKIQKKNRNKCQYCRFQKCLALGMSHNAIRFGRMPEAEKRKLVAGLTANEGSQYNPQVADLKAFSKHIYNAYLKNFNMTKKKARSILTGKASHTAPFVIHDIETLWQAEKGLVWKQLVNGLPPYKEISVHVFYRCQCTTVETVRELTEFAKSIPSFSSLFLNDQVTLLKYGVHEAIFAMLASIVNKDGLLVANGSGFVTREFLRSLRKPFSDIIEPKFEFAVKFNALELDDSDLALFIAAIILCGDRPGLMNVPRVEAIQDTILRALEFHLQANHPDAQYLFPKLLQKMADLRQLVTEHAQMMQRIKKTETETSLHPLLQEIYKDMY
# Chain of Vitamin D3 receptor (Homo sapiens) (P11473 whole entry, looked up): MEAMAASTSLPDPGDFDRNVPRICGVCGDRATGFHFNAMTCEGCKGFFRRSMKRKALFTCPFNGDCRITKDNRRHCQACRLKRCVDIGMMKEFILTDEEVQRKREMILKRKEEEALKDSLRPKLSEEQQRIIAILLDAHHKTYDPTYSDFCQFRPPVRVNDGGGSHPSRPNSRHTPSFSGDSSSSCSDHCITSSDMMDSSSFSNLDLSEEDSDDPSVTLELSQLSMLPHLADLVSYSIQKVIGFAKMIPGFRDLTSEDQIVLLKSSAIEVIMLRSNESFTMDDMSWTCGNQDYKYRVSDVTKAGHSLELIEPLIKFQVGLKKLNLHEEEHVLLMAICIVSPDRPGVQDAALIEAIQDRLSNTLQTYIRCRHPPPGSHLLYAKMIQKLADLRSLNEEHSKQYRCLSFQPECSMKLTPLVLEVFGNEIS
# Chain of Bile acid receptor (Homo sapiens) (Q96RI1 whole entry, looked up): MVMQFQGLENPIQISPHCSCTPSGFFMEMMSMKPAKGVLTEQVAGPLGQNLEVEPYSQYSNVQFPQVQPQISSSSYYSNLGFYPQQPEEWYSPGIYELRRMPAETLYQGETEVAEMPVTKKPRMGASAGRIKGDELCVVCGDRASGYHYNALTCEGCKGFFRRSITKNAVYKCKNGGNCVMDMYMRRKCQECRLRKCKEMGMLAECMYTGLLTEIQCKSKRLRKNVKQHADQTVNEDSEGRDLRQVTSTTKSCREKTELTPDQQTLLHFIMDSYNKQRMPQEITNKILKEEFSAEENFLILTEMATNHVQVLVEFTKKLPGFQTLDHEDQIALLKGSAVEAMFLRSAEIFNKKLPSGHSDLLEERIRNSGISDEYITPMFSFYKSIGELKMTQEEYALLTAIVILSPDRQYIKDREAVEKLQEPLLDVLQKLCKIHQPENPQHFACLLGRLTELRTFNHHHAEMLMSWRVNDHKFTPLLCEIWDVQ
Structure (SMILES),Potency [1],outcome [2],Potency [3],outcome [4],Potency [5],Potency [6],outcome [7],outcome [8],Potency [9],outcome [10]
CCCCCCCCCCCCCO,inactive,inactive,inactive,inactive,inactive,inactive,inactive,inactive,–,–
CC/C=C\C/C=C\C/C=C\CCCCCCCC(=O)O,inactive,inactive,inactive and 34.7 µM (active),–,inactive,inactive,inactive,inactive,inactive,inactive
C[N+](C)(C)CCO,inactive,inactive,inactive,inactive,inactive,inactive,inactive,inactive,–,–
CCCCCCC(C)O (configuration not stated),inactive,inactive,inactive,inactive,inactive,inactive,inactive,inactive,–,–
C1COCCN1,inactive,inactive,inactive,inactive,inactive,inactive,inactive,inactive,–,–
CCCCCCCCCCC(CO)CCCCCCCC (configuration not stated),inactive,inactive,inactive,inactive,inactive,inactive,inactive,inactive,–,–
Cc1ccc(C(C)(C)C)cc1,inactive,inactive,inactive,inactive,inactive,inactive,inactive,inactive,–,–
Nc1ccc2c(c1)C(=O)c1ccccc1C2=O,inactive,inactive,inactive,inactive,inactive,inactive,–,–,–,–
c1ccc2ncccc2c1,inactive,inactive,inactive,inactive,inactive,inactive,–,–,–,–
COC(=O)C(C)Oc1ccc(Oc2ncc(C(F)(F)F)cc2Cl)cc1 (configuration not stated),inactive,inactive,inactive,inactive,inactive,inactive,inactive,inactive,–,–
CCCCCC1C(=O)CCC1CC(=O)OC (configuration not stated),inactive,inactive,inactive,inactive,inactive,inactive,inactive,inactive,–,–
C[C@]12C=CC(=O)C=C1CC[C@H]1[C@@H]3C[C@@H](O)[C@](O)(C(=O)CO)[C@@]3(C)C[C@H](O)[C@@]12F,inactive,inactive,inactive,inactive,inactive,inactive,inactive,inactive,–,–
COc1ccc(C(=O)c2ccccc2O)c(O)c1,inactive,inactive,inactive,inactive,inactive,inactive,–,–,–,–
O=C1OC2(c3ccccc31)c1cc(I)c(O)c(I)c1Oc1c2cc(I)c(O)c1I,inactive,inactive,inactive and 33.4 µM (active),inactive,inactive,inactive,–,inactive,–,–
COC(=O)CC(=O)OC,inactive,inactive,inactive,inactive,inactive,inactive,inactive,inactive,–,–
Nc1cc([N+](=O)[O-])ccc1C(=O)O,inactive,inactive,inactive,inactive,inactive,inactive,inactive,inactive,–,–
CC(=O)Nc1ccc2c(c1)Cc1cc(NC(C)=O)ccc1-2,inactive,inactive,inactive,inactive,inactive,inactive,inactive,inactive,–,–
CC1(C)C(C=C(Cl)Cl)C1C(=O)OCc1cccc(Oc2ccccc2)c1 (configuration not stated),inactive,inactive,inactive,inactive,inactive,inactive,inactive,inactive,–,–
COCCOCCOCCO,inactive,inactive,inactive,–,inactive,inactive,inactive,inactive,–,–
CCCCCC=O,inactive,inactive,inactive,–,inactive,inactive,inactive,inactive,inactive,inactive
CC(C)(Oc1ccc(Cl)cc1)C(=O)O,inactive,inactive,inactive,inactive,inactive,inactive,inactive,inactive,–,–
CCC/C=C/C=O,inactive,inactive,inactive,–,inactive,inactive,–,–,–,–
CC(=O)Oc1c(C)c(C)c2c(c1C)CC[C@@](C)(CCC[C@H](C)CCC[C@H](C)CCCC(C)C)O2,inactive,inactive,inactive,–,inactive,inactive,inactive,inactive,–,–
Cc1ccc(N)c([N+](=O)[O-])c1,inactive,inactive,inactive,inactive,inactive,inactive,inactive,inactive,–,–
Cc1ccc(S(=O)(=O)O)cc1C,inactive,inactive,inactive,inactive,inactive,inactive,inactive,inactive,–,–
Cc1ccc2c(c1)C(=O)OC2=O,inactive,inactive,inactive,inactive,inactive,inactive,inactive,inactive,–,–
CC1(C)O[C@@H]2C[C@H]3[C@@H]4C[C@H](F)C5=CC(=O)C=C[C@]5(C)[C@@]4(F)[C@@H](O)C[C@]3(C)[C@]2(C(=O)CO)O1,inactive,inactive,inactive,–,inactive,inactive,–,inactive,–,–
C=CC(C)(O)CCC=C(C)C (configuration not stated),inactive,–,inactive,–,inactive,inactive,inactive,inactive,inactive,inactive

# Source: PubChem BioAssay (Tox21)
